High-throughput results as filed in PubChem.
A selection: hits, their analogues and other compounds. The true share with any hit is near 2.4%.
D2 ag-1: activates the human D2 dopamine receptor; hit rate 0.53% among 340,000; activation, % at 2 µM; HEK293 T-REx D2 cells, calcium flux agonist mode; P14416; AID 485358;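 active means activation over 3 SD above normal in the single-dose calcium agonist read, cut at about 30% in these data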
Target sequence (P14416 whole entry, looked up): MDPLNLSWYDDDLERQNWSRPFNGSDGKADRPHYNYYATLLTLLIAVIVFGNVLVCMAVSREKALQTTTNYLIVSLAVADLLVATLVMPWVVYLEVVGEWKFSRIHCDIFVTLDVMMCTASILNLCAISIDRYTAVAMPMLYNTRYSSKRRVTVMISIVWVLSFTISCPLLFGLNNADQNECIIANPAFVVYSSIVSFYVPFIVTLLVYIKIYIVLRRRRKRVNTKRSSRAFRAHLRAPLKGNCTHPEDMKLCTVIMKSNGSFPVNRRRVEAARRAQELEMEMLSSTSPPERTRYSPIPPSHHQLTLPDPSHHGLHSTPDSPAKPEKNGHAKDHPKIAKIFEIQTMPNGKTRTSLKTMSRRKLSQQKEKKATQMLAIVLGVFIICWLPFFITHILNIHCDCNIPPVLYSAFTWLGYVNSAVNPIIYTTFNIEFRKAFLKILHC
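Calcium-flux readout, 1 cycle/sec over 180 s following compound pin transfer, in inducible HEK293 Trex D2 cells (force-coupled); dopamine controls included. Positive calcium responses during this window marked compounds as potential agonists.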
D2 PAM-1: D2 dopamine receptor (human) potentiation; P14416; HEK293 T-REx D2, calcium flux, EC20 dopamine potentiation; potentiation, % at 10 µM; hit rate 0.34% among 340,000; AID 485347;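 active means potentiation over 3 SD above the plate norm, cut at about 30% in these data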
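Tetracycline-induced Hek293 Trex D2 cells, force-coupled to calcium, loaded with no-wash calcium dye. Compound added with 180 s kinetic read for agonism, then EC20 dopamine and a further 180 s read for potentiation.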
D2 PAM-2: positive allosteric modulators of human D2 dopamine receptor; DiscoveRx D2 beta-arrestin cells, luminescence, 90 min; 100% = 57 uM dopamine signal; potentiation, % (test concentration not listed); hit rate 0.23% among 360,000; P14416; in the data active means potentiation above about 50%
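D2 cells co-treated with compound plus 50 nM dopamine (EC20) for 90 min at 37 deg C to detect potentiation. Beta-arrestin recruitment was read as enzyme-fragment luminescence after 1 h at ambient temperature. Full response was set by 57 uM dopamine.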
D2 antagonist: antagonizes the human D2 dopamine receptor; P14416; HEK293 TREx D2 cells, calcium flux, dopamine EC80; inhibition, % at 10 µM; hit rate 2% among 340,000; in the data active means inhibition above about 30%; inactive means below that, where a call was filed
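Inhibition of EC80 dopamine-driven calcium flux, recorded kinetically, defines activity here; cells are a tetracycline-induced HEK293 T-REx line expressing force-coupled D2.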
D2 ag-2: human D2 receptor agonism in beta-arrestin assay. P14416. DiscoveRx PathHunter D2 beta-arrestin, luminescence, 90 min; 100% = 57 uM dopamine signal. activation, % (no concentration beside the values). hit rate 0.084% among 360,000; in the data active means activation above about 40%
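Agonist mode: compounds alone added to overnight-plated D2 PathHunter cells for 90 min at 37 C, with 57 uM final dopamine (EC100) defining full response. Beta-arrestin recruitment detected by chemiluminescent reagent, read after 1 h at ambient temperature.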
Numbers stand for hits.

How did O=C(Nc1ccn(-c2ccccc2)n1)c1ccc(Cl)cc1 do in these assays?
D2 ag-1: inactive; D2 PAM-1: inactive; D2 PAM-2: inactive; D2 antagonist: 63; D2 ag-2: inactive

How did CCOc1ccc(CNC(=O)C2CCCN(S(C)(=O)=O)C2)cc1OC (configuration not stated) do in these assays?
D2 ag-1: inactive; D2 PAM-1: inactive; D2 PAM-2: inactive; D2 antagonist: 52; D2 ag-2: inactive

What do the screens show for `CCN(CC)c1ccc(NC(=O)CN2CCN(c3ccccc3OC)CC2)cc1`?
D2 ag-1: inactive; D2 PAM-1: inactive

What do the screens show for `COc1ccccc1C1SCCN1S(=O)(=O)c1ccccc1` (configuration not stated)?
D2 PAM-2: inactive; D2 ag-2: inactive

How did Cc1cccc(NC(=O)C(=O)NCCc2csc(-c3ccc(F)cc3)n2)c1C do in these assays?
D2 ag-1: inactive; D2 PAM-1: inactive

How did O=C1NC(c2ccc(-c3ccccc3[N+](=O)[O-])o2)C(C(=O)c2ccc(F)cc2)C(O)(C(F)(F)F)N1 (configuration not stated) do in these assays?
D2 ag-1: inactive; D2 PAM-1: inactive; D2 PAM-2: 58; D2 antagonist: inactive; D2 ag-2: inconclusive

What do the screens show for `COc1ccccc1/C=C/C(=O)OCC(=O)Nc1ccc2c(c1)OCCO2`?
D2 ag-1: inactive; D2 PAM-1: inactive; D2 PAM-2: inactive; D2 antagonist: inactive; D2 ag-2: inactive

Results for O=S(=O)(Nc1ncn[nH]1)c1ccc2ccccc2c1 ?
D2 ag-1: inactive; D2 PAM-1: inactive; D2 PAM-2: inactive; D2 antagonist: inactive; D2 ag-2: inactive

Results for C/C(=N/NC(=O)c1nnn(-c2nonc2N)c1-c1ccccc1)c1ccncc1 ?
D2 ag-1: inactive; D2 PAM-1: inactive; D2 PAM-2: inactive; D2 antagonist: inactive; D2 ag-2: inactive

What do the screens show for `O=C(O)CC1(CC(=O)N2CCOCC2)CCCC1`?
D2 ag-1: inactive; D2 PAM-1: 36; D2 PAM-2: inactive; D2 antagonist: inactive; D2 ag-2: inactive

Results for COCCn1c(SCC(=O)c2c[nH]c3ccccc23)nc2cc(C(=O)NCC(C)C)ccc2c1=O ?
D2 ag-1: inactive

Results for FC(F)(F)c1cccc(N2CCN(CC3CC=CCC3)CC2)c1 (configuration not stated) ?
D2 ag-1: inactive; D2 PAM-1: inactive; D2 PAM-2: inactive; D2 antagonist: 73; D2 ag-2: inactive

What do the screens show for `Cc1ccc(NC(=O)Cn2c(=O)oc3cc(S(=O)(=O)N4CCCCC4)ccc32)c(Cl)c1`?
D2 ag-1: inactive; D2 PAM-1: inactive

What do the screens show for `CCOC(=O)c1c(C)[nH]c(C(=O)Cn2c(=O)oc3ccccc32)c1C`?
D2 ag-1: inactive; D2 PAM-1: inactive; D2 PAM-2: inactive; D2 antagonist: inactive; D2 ag-2: inactive

How did O=[N+]([O-])c1ccc(Sc2nnnn2-c2ccccc2)c(Cl)c1 do in these assays?
D2 ag-1: inactive; D2 PAM-1: inactive; D2 PAM-2: inactive; D2 antagonist: 36; D2 ag-2: inactive

What do the screens show for `CC1(C)CC(NC(=O)c2cc([N+](=O)[O-])cc([N+](=O)[O-])c2)CC(C)(C)N1`?
D2 ag-1: inactive; D2 PAM-1: inactive; D2 PAM-2: inactive; D2 antagonist: inactive; D2 ag-2: inactive

What do the screens show for `Cc1c(CC(=O)NC(C)C)c(=O)oc2cc3c(cc12)CCC(C)(C)O3`?
D2 ag-1: inactive; D2 PAM-1: inactive; D2 PAM-2: inactive; D2 antagonist: inactive; D2 ag-2: inactive

What do the screens show for `CCC(=O)N1CCc2cc(Br)cc(S(=O)(=O)NCCc3ccc(C)cc3)c21`?
D2 ag-1: inactive; D2 PAM-1: inactive

What do the screens show for `Cc1ccc(C)c(S(=O)(=O)c2cn(Cc3ccccc3)c3cc(F)c(F)cc3c2=O)c1`?
D2 ag-1: inactive; D2 PAM-1: inactive

Results for COc1cc(/C=C/C(=O)c2ccc3c(c2)OCO3)cc(Cl)c1O ?
D2 ag-1: 78; D2 PAM-1: inactive; D2 PAM-2: inactive; D2 antagonist: 35; D2 ag-2: inactive

What do the screens show for `COCc1cc(=O)n2[nH]c(SC)nc2n1`?
D2 ag-1: inactive; D2 PAM-1: 35.6; D2 PAM-2: inactive; D2 antagonist: inactive; D2 ag-2: inactive

How did Cc1ccc(NC(=O)C2(C)CCN2C(=O)Cc2cc(F)ccc2F)cc1 (configuration not stated) do in these assays?
D2 PAM-2: inactive; D2 ag-2: inactive

What do the screens show for `CCOC(=O)C1CCCN(Cc2cn3c(-c4ccc(Br)cc4)nnc3s2)C1` (configuration not stated)?
D2 ag-1: inactive; D2 PAM-1: inactive

Results for O=C(NC1CCCCC1)c1cc(-c2ccccc2Cl)on1 ?
D2 ag-1: inactive; D2 PAM-1: inactive; D2 PAM-2: inactive; D2 antagonist: inactive; D2 ag-2: inactive

How did O=c1[nH]c2cc3c(cc2cc1C(c1nnnn1C1CCCC1)N1CCCc2ccccc21)OCCO3 (configuration not stated) do in these assays?
D2 ag-1: inactive; D2 PAM-1: 42.7; D2 PAM-2: inactive; D2 antagonist: inactive; D2 ag-2: inactive

Results for Cc1cc(C)nc(OC(C(=O)O)C(OCC(C)C)(c2ccccc2)c2ccccc2)n1 (configuration not stated) ?
D2 ag-1: inactive; D2 PAM-1: inactive; D2 PAM-2: 71.5; D2 antagonist: inactive; D2 ag-2: inactive

How did COC(=O)N/N=C\c1c(C)[nH]n(-c2ccccc2)c1=O do in these assays?
D2 ag-1: inactive; D2 PAM-1: inactive; D2 PAM-2: inactive; D2 antagonist: inactive; D2 ag-2: inactive

What do the screens show for `CCC(C)c1ccccc1OCCOCCN1CCCC1` (configuration not stated)?
D2 ag-1: inactive; D2 PAM-1: inactive; D2 PAM-2: inactive; D2 antagonist: 54; D2 ag-2: inactive

Results for COc1ccc2cc(CN(CCc3ccccc3)Cc3nnnn3CC3CCCO3)c(=O)[nH]c2c1 (configuration not stated) ?
D2 ag-1: inactive; D2 PAM-1: inactive; D2 PAM-2: inactive; D2 antagonist: inactive; D2 ag-2: inactive

What do the screens show for `Cc1ccccc1CN1CCN(CC2CC3C=CC2C3)CC1` (configuration not stated)?
D2 ag-1: inactive; D2 PAM-1: inactive; D2 PAM-2: inactive; D2 antagonist: inactive; D2 ag-2: inactive

What do the screens show for `COc1ccc2c(c1)CCC1C2=NN(/C(C)=C\C(C)=O)C1c1ccc(F)cc1` (configuration not stated)?
D2 ag-1: inactive; D2 PAM-1: inactive; D2 PAM-2: inactive; D2 antagonist: inactive; D2 ag-2: inconclusive

Results for O=C(c1ccccc1F)N1CCN(Cc2ccccc2F)CC1 ?
D2 ag-1: inactive; D2 PAM-1: inactive; D2 PAM-2: inactive; D2 antagonist: inactive; D2 ag-2: inactive

What do the screens show for `CCN(C(=O)CSc1ncc2c(n1)-c1cc(Cl)ccc1N(Cc1ccccc1)S2(=O)=O)c1cccc(C)c1`?
D2 PAM-1: inactive

What do the screens show for `O=C1c2cccc3c(O)ccc(c23)C(=O)N1Cc1ccco1`?
D2 ag-1: 61; D2 PAM-1: inactive; D2 PAM-2: inactive; D2 antagonist: inactive; D2 ag-2: inactive

What do the screens show for `Cc1ccc(C)c(S(=O)(=O)N2CCN(c3ncccn3)CC2)c1`?
D2 PAM-1: inactive; D2 PAM-2: inactive; D2 ag-2: inactive
